Source: the supplement of paper PMC12645437, “Orthogonal IMiD-Degron Pairs Induce Selective Protein Degradation in Cells” (ACS Chemical Biology, 2025)
Whole data set: some 8,300 sequences, median “log2 fold change of degron read counts, EGFP-low vs EGFP+ sorted cells (limma voom), compound-induced degradation” near -1.1, cut for the highest 2% near 3.2. Shown is part of a subset that was picked to be rich in the highest values.

Biological target: T1, CRBN, Q96SW2
T1 chain: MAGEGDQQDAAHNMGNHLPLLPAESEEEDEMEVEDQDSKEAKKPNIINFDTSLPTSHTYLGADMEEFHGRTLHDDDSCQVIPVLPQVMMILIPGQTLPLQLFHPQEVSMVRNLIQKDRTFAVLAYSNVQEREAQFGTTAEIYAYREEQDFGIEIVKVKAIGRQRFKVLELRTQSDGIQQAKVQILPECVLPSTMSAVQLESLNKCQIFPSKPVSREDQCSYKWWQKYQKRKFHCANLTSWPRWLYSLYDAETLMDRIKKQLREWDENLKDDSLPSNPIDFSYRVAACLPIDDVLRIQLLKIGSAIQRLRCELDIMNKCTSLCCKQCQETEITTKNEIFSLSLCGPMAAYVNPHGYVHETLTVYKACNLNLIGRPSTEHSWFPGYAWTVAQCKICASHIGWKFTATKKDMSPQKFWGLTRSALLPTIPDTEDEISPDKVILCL
Assay: log2 fold change of degron read counts, EGFP-low vs EGFP+ sorted cells (limma voom), compound-induced degradation; higher = more compound-induced degradation of the degron-EGFP fusion; degrons are variants of IKZF1/3 zinc finger 2; compound dose not given here
Settings: Jurkat, 18 h

[1] = compound: compound 19 (5-tert-butyl-thalidomide)
[2] = compound: compound 22 (5-morpholino-thalidomide)
[3] = compound: compound 33 (diphenyl IMiD analogue)
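Further: pooled lentiviral library of zinc finger degron-EGFP fusions in mCherry-positive Jurkat cells, FACS-sorted after compound exposure, with degron abundance counted by next-generation sequencing.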

B1: 46F_47D_49P_50I_52G_53A_54E_55F_67L_, Q9UKT9 (peptide)
chain: FDCPICGAEFTQKGNLLRHIKL
[1]
  log2 fold change of degron read counts: -0.0781
[2]
  log2 fold change of degron read counts: -0.933
[3]
  log2 fold change of degron read counts: 1.14
compound: thalidomide
  log2 fold change of degron read counts: 0.579

B2: 46F_47D_49N_50V_52G_53A_54L_55F_67L_, Q9UKT9 (peptide)
chain: FDCNVCGALFTQKGNLLRHIKL
[1]
  log2 fold change of degron read counts: -2.45
[2]
  log2 fold change of degron read counts: -2.67
[3]
  log2 fold change of degron read counts: -0.75
compound: thalidomide
  log2 fold change of degron read counts: -0.856

B3: 46F_47R_49P_50I_52G_53H_54E_55F_67L_, Q9UKT9 (peptide)
chain: FRCPICGHEFTQKGNLLRHIKL
[1]
  log2 fold change of degron read counts: -2.68
[2]
  log2 fold change of degron read counts: -2.48
[3]
  log2 fold change of degron read counts: -1.5
compound: thalidomide
  log2 fold change of degron read counts: -1.35

B4: 46F_47T_49E_50Q_52G_53A_54H_55F_67L_, Q9UKT9 (peptide)
chain: FTCEQCGAHFTQKGNLLRHIKL
[1]
  log2 fold change of degron read counts: -1.82
[2]
  log2 fold change of degron read counts: -1.63
[3]
  log2 fold change of degron read counts: -0.151
compound: thalidomide
  log2 fold change of degron read counts: -0.624

B5: 46F_47V_49N_50Q_52G_53H_54N_55F_67L_, Q9UKT9 (peptide)
chain: FVCNQCGHNFTQKGNLLRHIKL
[1]
  log2 fold change of degron read counts: -3
[2]
  log2 fold change of degron read counts: -3.4
[3]
  log2 fold change of degron read counts: -2.99
compound: thalidomide
  log2 fold change of degron read counts: -3.15

B6: 46F_47I_49E_50I_52G_53A_54K_55F_67L_, Q9UKT9 (peptide)
chain: FICEICGAKFTQKGNLLRHIKL
[1]
  log2 fold change of degron read counts: 0.419
[2]
  log2 fold change of degron read counts: 2.07
[3]
  log2 fold change of degron read counts: 0.709
compound: thalidomide
  log2 fold change of degron read counts: 2.61

B7: 46F_47R_49E_50I_52G_53A_54K_55F_67L_, Q9UKT9 (peptide)
chain: FRCEICGAKFTQKGNLLRHIKL
[1]
  log2 fold change of degron read counts: -0.269
[2]
  log2 fold change of degron read counts: -0.354
[3]
  log2 fold change of degron read counts: 0.56
compound: thalidomide
  log2 fold change of degron read counts: 1.68

B8: 46F_47G_49E_50I_52G_53A_54K_55F_67L_, Q9UKT9 (peptide)
chain: FGCEICGAKFTQKGNLLRHIKL
[1]
  log2 fold change of degron read counts: 3.49
[2]
  log2 fold change of degron read counts: 1.63
[3]
  log2 fold change of degron read counts: -1.11
compound: thalidomide
  log2 fold change of degron read counts: 1.73

B9: 46F_47A_49E_50I_52G_53A_54K_55F_67L_, Q9UKT9 (peptide)
chain: FACEICGAKFTQKGNLLRHIKL
[1]
  log2 fold change of degron read counts: 3.82
[2]
  log2 fold change of degron read counts: 1.86
[3]
  log2 fold change of degron read counts: -1.82
compound: thalidomide
  log2 fold change of degron read counts: 1.35

B10: 46F_47M_49E_50I_52G_53A_54K_55F_67L_, Q9UKT9 (peptide)
chain: FMCEICGAKFTQKGNLLRHIKL
[1]
  log2 fold change of degron read counts: 0.747
[2]
  log2 fold change of degron read counts: -0.267
[3]
  log2 fold change of degron read counts: 0.58
compound: thalidomide
  log2 fold change of degron read counts: 1.27

B11: 46F_47T_49E_50I_52G_53A_54K_55F_67L_, Q9UKT9 (peptide)
chain: FTCEICGAKFTQKGNLLRHIKL
[1]
  log2 fold change of degron read counts: 0.913
[2]
  log2 fold change of degron read counts: 1.9
[3]
  log2 fold change of degron read counts: 0.245
compound: thalidomide
  log2 fold change of degron read counts: 2.71

B12: 46F_47V_49E_50I_52G_53A_54K_55F_67L_, Q9UKT9 (peptide)
chain: FVCEICGAKFTQKGNLLRHIKL
[1]
  log2 fold change of degron read counts: 1.42
[2]
  log2 fold change of degron read counts: 1.89
[3]
  log2 fold change of degron read counts: 0.387
compound: thalidomide
  log2 fold change of degron read counts: 3.07

B13: 46F_47W_49E_50I_52G_53A_54K_55F_67L_, Q9UKT9 (peptide)
chain: FWCEICGAKFTQKGNLLRHIKL
[1]
  log2 fold change of degron read counts: 3.96
[2]
  log2 fold change of degron read counts: 3.75
[3]
  log2 fold change of degron read counts: 1.53
compound: thalidomide
  log2 fold change of degron read counts: 1.31

B14: 46F_47F_49N_50Q_52G_53A_54A_55F_67L_, Q9UKT9 (peptide)
chain: FFCNQCGAAFTQKGNLLRHIKL
[1]
  log2 fold change of degron read counts: -1.05
[2]
  log2 fold change of degron read counts: -0.697
[3]
  log2 fold change of degron read counts: -0.811
compound: thalidomide
  log2 fold change of degron read counts: -1.91

B15: 46L_47M_49P_50I_52G_53F_54I_55C_67L_, Q9UKT9 (peptide)
chain: LMCPICGFICTQKGNLLRHIKL
[1]
  log2 fold change of degron read counts: -0.334
[2]
  log2 fold change of degron read counts: 0.292
[3]
  log2 fold change of degron read counts: 2.06
compound: thalidomide
  log2 fold change of degron read counts: 1.27

B16: 46L_47R_49N_50Q_52G_53F_54G_55C_67L_, Q9UKT9 (peptide)
chain: LRCNQCGFGCTQKGNLLRHIKL
[1]
  log2 fold change of degron read counts: -1.13
[2]
  log2 fold change of degron read counts: -1.8
[3]
  log2 fold change of degron read counts: -1.41
compound: thalidomide
  log2 fold change of degron read counts: -1.08

B17: 46F_47F_49S_50V_52G_53H_54E_55F_67L_, Q9UKT9 (peptide)
chain: FFCSVCGHEFTQKGNLLRHIKL
[1]
  log2 fold change of degron read counts: -2.81
[2]
  log2 fold change of degron read counts: -3.34
[3]
  log2 fold change of degron read counts: -3.2
compound: thalidomide
  log2 fold change of degron read counts: -2.56

B18: 46F_47C_49P_50I_52G_53A_54M_55F_67L_, Q9UKT9 (peptide)
chain: FCCPICGAMFTQKGNLLRHIKL
[1]
  log2 fold change of degron read counts: 1.6
[2]
  log2 fold change of degron read counts: 1.26
[3]
  log2 fold change of degron read counts: 2.22
compound: thalidomide
  log2 fold change of degron read counts: 1.23
